Measured values from PubChem BioAssay AID1159580 (chemical genetic matrix, 2015).
Several values for one entry are separate records, joined by “and”; a condition that tells them apart may be missing. Equal values may be shown once. The campaign covered roughly 5,500 compounds. About 2,000 (36%) were called active. About 18% were inconclusive and are not listed. Rule as the data show it: active = normalized growth mostly below about 0.91 (no sharp cut-off); inconclusive = no clear call, values can overlap the other calls; inactive = mostly above about 0.92. Some of the results follow.

Assay: chemical genetic growth profiling, strain panel (AID 1159580);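 also: tested at 20 µM; growth read once vehicle control cultures reached saturation at 30 °C; 1 = growth at the plate median or of vehicle wells; lower values mean less growth of the strain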
Conditions: S. cerevisiae deletion strains, growth OD

Measured: normalized growth

NCCCCCC(=O)O
inactive: locus YAL013W, strain DEP1, stronger effect = lower value 0.951 | locus YAL021C, strain ccr4, stronger effect = lower value 0.99 | locus YAL026C, strain drs2, stronger effect = lower value 1 | locus YAL030W, strain snc1, stronger effect = lower value 0.989 | locus YAL040C, strain CLN3, stronger effect = lower value 0.979 | locus YBL061C, strain skt5, stronger effect = lower value 1 | locus YBR009C, strain hhf1, stronger effect = lower value 1 | locus YBR023C, strain chs3, stronger effect = lower value 1 | locus YBR171W, strain sec66, stronger effect = lower value 0.991 | locus YBR229C, strain ROT2, stronger effect = lower value 0.988 | locus YBR231C, strain swc5, stronger effect = lower value 1.01 | locus YBR279W, strain paf1, stronger effect = lower value 0.996 | locus YCL011C, strain gbp2, stronger effect = lower value 0.994 | locus YCL016C, strain dcc1, stronger effect = lower value 1.01 | locus YCL029C, strain bik1, stronger effect = lower value 0.999 | locus YCL061C, strain MRC1 (second series), stronger effect = lower value 0.983 | locus YCL069W, strain vba3, stronger effect = lower value 0.995 | locus YCR088W, strain abp1, stronger effect = lower value 0.995 | locus YDL005C, strain med2, stronger effect = lower value 1.01 | locus YDL035C, strain GPR1, stronger effect = lower value 0.963 | locus YDL040C, strain nat1, stronger effect = lower value 0.997 | locus YDL074C, strain BRE1, stronger effect = lower value 0.964 | locus YDL101C, strain DUN1, stronger effect = lower value 1.01 | locus YDL134C, strain PPH21, stronger effect = lower value 0.979 | locus YDL185W, strain tfp1, stronger effect = lower value 1.01 | locus YDL192W, strain arf1, stronger effect = lower value 1.01 | locus YDR001C, strain nth1, stronger effect = lower value 1.03 | locus YDR069C, strain doa4, stronger effect = lower value 1.01 | locus YDR101C, strain arx1, stronger effect = lower value 0.981 | locus YDR137W, strain rgp1, stronger effect = lower value 0.972 | locus YDR150W, strain NUM1, stronger effect = lower value 0.974 | locus YDR159W, strain sac3, stronger effect = lower value 1 | locus YDR162C, strain NBP2, stronger effect = lower value 0.985 | locus YDR195W, strain ref2 0.976 | locus YDR297W, strain sur2, stronger effect = lower value 0.998 | locus YDR318W, strain mcm21, stronger effect = lower value 1.01 | locus YDR334W, strain swr1, stronger effect = lower value 1.02 | locus YDR335W, strain msn5, stronger effect = lower value 1.01 | locus YDR363W, strain ESC2, stronger effect = lower value 1.01 | locus YDR388W, stronger effect = lower value 0.998 | locus YDR392W, strain spt3, stronger effect = lower value 0.965 | locus YDR502C, strain sam2, stronger effect = lower value 1 | locus YEL003W, strain gim4, stronger effect = lower value 1 | locus YEL037C, strain rad23, stronger effect = lower value 0.999 | locus YEL061C, strain CIN8 (second series), stronger effect = lower value 1 | locus YEL061C, strain CIN8, stronger effect = lower value 0.995 | locus YER002W, strain NOP16, stronger effect = lower value 0.992 | locus YER015W, strain faa2, stronger effect = lower value 1 | locus YER016W, strain bim1, stronger effect = lower value 0.966 | locus YER110C, stronger effect = lower value 1.01 | locus YER111C, strain swi4, stronger effect = lower value 1.01 | locus YER155C, strain BEM2 (second series), stronger effect = lower value 0.976 | locus YER155C, strain BEM2, stronger effect = lower value 0.992 | locus YER167W, strain BCK2, stronger effect = lower value 0.99 | locus YFR010W, strain ubp6, stronger effect = lower value 1.03 | locus YGL078C, strain dbp3, stronger effect = lower value 1 | locus YGL086W, strain mad1, stronger effect = lower value 1 | locus YGL167C, strain pmr1, stronger effect = lower value 1 | locus YGL173C, strain kem1, stronger effect = lower value 1 | locus YGL227W, strain vid30, stronger effect = lower value 0.998 | locus YGL240W, strain doc1, stronger effect = lower value 1.03 | locus YGL248W, strain PDE1, stronger effect = lower value 0.987 | locus YGL253W, strain hxk2, stronger effect = lower value 1 | locus YGR078C, strain PAC10, stronger effect = lower value 0.997 | locus YGR135W, strain pre9, stronger effect = lower value 1 | locus YGR252W, strain gcn5, stronger effect = lower value 0.907 | locus YHR013C, strain ard1, stronger effect = lower value 1 | locus YHR027C, strain rpn1, stronger effect = lower value 0.999 | locus YHR030C, strain SLT2, stronger effect = lower value 0.999 and 1 | locus YHR079C, strain IRE1 (second series), stronger effect = lower value 1.01 | locus YHR079C, strain IRE1, stronger effect = lower value 1.04 | locus YHR094C, strain hxt1, stronger effect = lower value 1 | locus YHR129C, strain ARP1, stronger effect = lower value 0.998 | locus YHR142W, strain chs7, stronger effect = lower value 1 | locus YHR200W, strain rpn10, stronger effect = lower value 1.01 | locus YIL066C, strain RNR3, stronger effect = lower value 0.962 | locus YIL073C, strain SPO22, stronger effect = lower value 1.03 | locus YIL125W, strain kgd1, stronger effect = lower value 1.01 | locus YIR030C, strain dcg1, stronger effect = lower value 1.01 | locus YJL092W, strain hpr5, stronger effect = lower value 1.03 | locus YJL095W, strain BCK1 (second series), stronger effect = lower value 0.985 | locus YJL095W, strain BCK1, stronger effect = lower value 0.995 and 1.03 | locus YJL115W, strain asf1, stronger effect = lower value 1.01 | locus YJL129C, strain trk1, stronger effect = lower value 1.01 | locus YJL134W, strain LCB3, stronger effect = lower value 0.992 | locus YJL154C, strain vps35, stronger effect = lower value 0.998 | locus YJL164C, strain tpk1, stronger effect = lower value 0.996 | locus YJL166W, strain qcr8, stronger effect = lower value 1.02 | locus YJL168C, strain set2, stronger effect = lower value 1.01 | locus YJL187C, strain SWE1 (second series), stronger effect = lower value 0.992 | locus YJR043C, strain POL32, stronger effect = lower value 0.952 | locus YJR066W, strain TOR1, stronger effect = lower value 0.993 | locus YKL009W, strain mrt4, stronger effect = lower value 1.04 | locus YKL068W, stronger effect = lower value 0.994 | locus YKL085W, strain MDH1 (second series), stronger effect = lower value 1.01 | locus YKL085W, strain MDH1, stronger effect = lower value 1.01 | locus YKL160W, strain elf1, stronger effect = lower value 0.996 | locus YKR001C, strain vps1, stronger effect = lower value 1.04 | locus YKR026C, strain gcn3, stronger effect = lower value 1 | locus YKR091W, strain srl3, stronger effect = lower value 0.993 | locus YLL001W, strain dnm1, stronger effect = lower value 1 | locus YLL026W, stronger effect = lower value 1 | locus YLL041C, strain sdh2, stronger effect = lower value 0.999 | locus YLR027C, strain aat2, stronger effect = lower value 1 | locus YLR039C, strain RIC1, stronger effect = lower value 1.01 | locus YLR058C, strain SHM2, stronger effect = lower value 0.992 | locus YLR102C, strain apc9, stronger effect = lower value 1 | locus YLR113W, strain HOG1, stronger effect = lower value 1.02 | locus YLR221C, strain rsa3, stronger effect = lower value 0.987 | locus YLR258W, strain gsy2, stronger effect = lower value 0.995 | locus YLR262C, strain YPT6 (second series), stronger effect = lower value 0.996 | locus YLR262C, strain YPT6, stronger effect = lower value 1.05 | locus YLR268W, strain sec22, stronger effect = lower value 0.991 | locus YLR320W, strain mms22, stronger effect = lower value 0.992 | locus YLR330W, strain CHS5, stronger effect = lower value 0.997 | locus YLR342W, strain FKS1 (second series), stronger effect = lower value 0.942 | locus YLR342W, strain FKS1, stronger effect = lower value 1.01 | locus YLR357W, strain rsc2, stronger effect = lower value 1.02 | locus YLR370C, strain arc18, stronger effect = lower value 1.02 | locus YLR371W, strain rom2, stronger effect = lower value 1.01 | locus YLR384C, strain iki3, stronger effect = lower value 1.01 | locus YLR418C, strain cdc73, stronger effect = lower value 0.958 | locus YML016C, strain PPZ1, stronger effect = lower value 0.996 | locus YML032C, strain rad52, stronger effect = lower value 1.01 | locus YML120C, strain ndi1, stronger effect = lower value 1 | locus YML124C, strain tub3, stronger effect = lower value 1 | locus YMR058W, strain fet3, stronger effect = lower value 1.02 | locus YMR078C, strain ctf18, stronger effect = lower value 1.02 | locus YMR125W, strain sto1, stronger effect = lower value 0.988 | locus YMR129W, stronger effect = lower value 0.998 | locus YMR205C, strain PFK2, stronger effect = lower value 1 | locus YMR223W, strain ubp8, stronger effect = lower value 1.01 | locus YMR231W, strain pep5, stronger effect = lower value 1 | locus YMR263W, strain SAP30, stronger effect = lower value 0.99 and 0.985 | locus YMR307W, strain GAS1, stronger effect = lower value 0.893 | locus YNL067W, strain RPL9B, stronger effect = lower value 0.977 | locus YNL071W, strain lat1, stronger effect = lower value 0.991 | locus YNL128W, strain TEP1, stronger effect = lower value 1 | locus YNL153C, strain GIM3, stronger effect = lower value 0.995 and 0.976 | locus YNL175C, strain NOP13, stronger effect = lower value 0.985 | locus YNL183C, strain NPR1, stronger effect = lower value 0.978 | locus YNL197C, strain WHI3, stronger effect = lower value 1.01 | locus YNL209W, strain ssb2, stronger effect = lower value 0.998 | locus YNL224C, strain SQS1, stronger effect = lower value 1.02 | locus YNL233W, strain BNI4, stronger effect = lower value 0.994 | locus YNL248C, strain rpa49, stronger effect = lower value 0.926 | locus YNL250W, strain rad50, stronger effect = lower value 1.01 | locus YNL271C, strain bni1, stronger effect = lower value 1.02 | locus YNL298W, strain CLA4, stronger effect = lower value 1 | locus YNL307C, strain MCK1, stronger effect = lower value 0.998 | locus YNL322C, strain KRE1 (second series), stronger effect = lower value 1.02 | locus YNR049C, strain mso1, stronger effect = lower value 1.02 | locus YNR052C, strain pop2, stronger effect = lower value 1.01 | locus YOL012C, strain htz1 0.774 | locus YOL147C, strain pex11, stronger effect = lower value 1.01 | locus YOR001W, strain rrp6, stronger effect = lower value 1.01 | locus YOR061W, strain CKA2, stronger effect = lower value 0.994 | locus YOR069W, strain VPS5, stronger effect = lower value 0.994 | locus YOR070C, strain gyp1, stronger effect = lower value 0.986 | locus YOR080W, strain dia2, stronger effect = lower value 1 | locus YOR083W, strain WHI5 (second series), stronger effect = lower value 0.991 | locus YOR083W, strain WHI5, stronger effect = lower value 1 | locus YOR106W, strain vam3, stronger effect = lower value 1.02 | locus YOR136W, strain idh2, stronger effect = lower value 1.03 | locus YOR144C, strain elg1, stronger effect = lower value 1 | locus YOR184W, strain ser1, stronger effect = lower value 1 | locus YOR231W, strain MKK1, stronger effect = lower value 1.04 | locus YOR265W, strain rbl2, stronger effect = lower value 0.994 | locus YOR270C, strain vph1, stronger effect = lower value 1.01 | locus YOR290C, strain snf2, stronger effect = lower value 0.992 | locus YOR316C, strain cot1, stronger effect = lower value 1 | locus YPL051W, strain arl3, stronger effect = lower value 1 | locus YPL055C, strain LGE1, stronger effect = lower value 0.959 and 1.01 | locus YPL078C, strain atp4, stronger effect = lower value 1.01 | locus YPL106C, strain sse1, stronger effect = lower value 1 | locus YPL240C, strain hsp82, stronger effect = lower value 1.02 | locus YPL256C, strain CLN2, stronger effect = lower value 1.04 | locus YPR119W, strain clb2, stronger effect = lower value 1.01 | locus YPR141C, strain kar3, stronger effect = lower value 1.02 | locus YPR163C, strain tif3, stronger effect = lower value 1 | locus YPR167C, strain met16, stronger effect = lower value 1.01 | strain wtn01, stronger effect = lower value 0.997
active: locus YBR021W, strain FUR4, stronger effect = lower value 0.706
